# Measurements taken from PubChem BioAssay (NCATS).
# Several values for one entry are separate records, joined by “and”; a condition that tells them apart may be missing. Equal values may be shown once. Results filed as inconclusive are left out. Entries that show only a call come without a potency. Activity calls are given as the source filed them. Calls come from the whole dose curve; as a rule, active = well fitted cell-killing curve with a large enough effect; inconclusive = small, poorly fitted or top-dose-only effect; inactive = flat fitted curve, though single readings scatter.
# Experiment: Cell Viability - LYMP2-023 (AID 975);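 note: cells exposed to compound for 24 hours at 37 °C; nearly all actives have a fitted effect of over 55% in size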
# Details: LYMP2-023 lymphoblastoid cell viability; series mostly up to 92.2 µM
# Summary of the method: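 CellTiter-Glo luminescence after 30 min at room temperature; decrease in intracellular ATP reflects toxicity. Cells: human lymphoblastoid line, 2500/well, 24 hr compound exposure at 37 C. AC50 fitted to standard Hill equation from concentration-response.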
# Potency is the fitted concentration of half-maximal effect.
row,SMILES,Potency
1,O=C(O)C(Cl)(Cl)Cl,inactive
2,C[C@H]1CC[C@@H]2[C@@H](C)[C@H]3[C@H](C[C@H]4[C@@H]5CC=C6CC(O[C@@H]7O[C@H](CO)[C@H](O)[C@H](O[C@@H]8O[C@H](CO)[C@@H](O)[C@H](O)[C@H]8O)[C@H]7O[C@H]7O[C@@H](C)[C@H](O)[C@@H](O)[C@H]7O)CC[C@]6(C)[C@H]5CC[C@]34C)N2C1 (some centres undefined),39.8 µM (active)
3,O=C1CCO1,inactive
4,COC1=CC(=O)O[C@@H](/C=C/c2ccccc2)C1,inactive
5,COc1ccc2c(c1OC)C(=O)OC2C1c2cc3c(cc2CCN1C)OCO3 (centres undefined),inactive
6,[Cl-].[Cl-].[Hg+2],10 µM (active)
7,CC(C)Nc1ccc(Nc2ccccc2)cc1,39.8 µM (active)
8,O=C1C2CC=CCC2C(=O)N1SC(Cl)(Cl)Cl (centres undefined),3.98 µM (active) and 7.94 µM (active)
9,C[C@]12CCC(=O)C[C@@H]1CC[C@@H]1[C@@H]2CC[C@]2(C)[C@@H](O)CC[C@@H]12,inactive
10,C=CCN=C=S,inactive
11,[O]=[Cr](=[O])([OH])[O][Cr](=[O])(=[O])[OH],12.6 µM (active) and 10 µM (active)
12,[O]=[Cd],inactive
13,O=C/C=C/c1ccccc1,inactive
14,Oc1cc(Cl)c(Cl)cc1Cl,inactive
15,S=C=S,inactive
16,ClCC1CO1 (centres undefined),inactive
17,CCOC(=O)c1ccccc1C(=O)OCC,inactive
18,CCCCCCCCOC(=O)c1ccccc1C(=O)OCCCCCCCC,inactive
19,CC(C)(C)c1cc(O)ccc1O,inactive
20,O=[N+]([O-])c1ccccc1,inactive
21,Clc1ccccc1Cl,inactive
22,ClC=C(Cl)Cl,inactive
23,ClC(Cl)(Cl)Cl,inactive
24,C[C@H]1CCC[C@H](O)CCCCCc2cc(O)cc(O)c2C(=O)O1,inactive
25,O=CC=O,inactive
26,CCCCCl,inactive
27,O=Cc1ccco1,inactive
28,NNC(N)=O,inactive
29,CC(C)CCON=O,inactive
